# Rab9 prom act = activates the Rab9 promoter; Potency, µM (series often up to 9.22 µM), for inactives: at the highest dose activation, negative = inhibition, actives largely listed as activators; AID 485297; 2.8% of 320,000 active; Huh7 Rab9 promoter-luciferase reporter, luminescence, 24 h; also: % of control where 0% means no effect; nearly all actives have a fitted effect of over 60% in size
#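 Huh7 cells stably carrying a Rab9 promoter-luciferase reporter, 1500 cells per well in OP-MEM I with 10% FBS, treated with compound 24 hours at 37C. Luciferase activity read by luminescence after 10 minutes with Amplite reagent.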
# ELG1 DNA repair = ELG1-dependent DNA repair inhibition; HEK293T ELG1-luciferase reporter, luminescence, 16 h; DNA damage induced by 5-fluorouridine; AID 504467; 2.3% of 330,000 active; Potency, µM (doses to about 46.1 µM), inactives show at the highest dose activity change, negative = inhibition, actives largely listed as inhibitors; also: % is scaled to controls: 0 for no effect and ±100 for the full control effect; nearly all actives have a fitted effect of over 55% in size
#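 Luminescence from the luciferase reporter, measured 30 min after ONE-Glo reagent at room temperature, was the read-out. Beforehand, 2,000 cells per well were exposed for 16 hr at 37 °C to 5-fluorouridine together with compound or vehicle.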
# FLuc modulator = firefly luciferase modulation, counter-screen for miR-21 project. P08659. Potency, µM (series often up to 57.5 µM), for inactives: top-dose activity change, negative = inhibition, usual class: inhibitors. purified FLuc, Km substrates, luminescence inhibition. 6.9% of 360,000 active;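 also: plate controls were vehicle for no effect and reference inhibitor for full effect; nearly all actives have a fitted effect of over 55% in size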
# Target sequence (P08659 whole entry, looked up): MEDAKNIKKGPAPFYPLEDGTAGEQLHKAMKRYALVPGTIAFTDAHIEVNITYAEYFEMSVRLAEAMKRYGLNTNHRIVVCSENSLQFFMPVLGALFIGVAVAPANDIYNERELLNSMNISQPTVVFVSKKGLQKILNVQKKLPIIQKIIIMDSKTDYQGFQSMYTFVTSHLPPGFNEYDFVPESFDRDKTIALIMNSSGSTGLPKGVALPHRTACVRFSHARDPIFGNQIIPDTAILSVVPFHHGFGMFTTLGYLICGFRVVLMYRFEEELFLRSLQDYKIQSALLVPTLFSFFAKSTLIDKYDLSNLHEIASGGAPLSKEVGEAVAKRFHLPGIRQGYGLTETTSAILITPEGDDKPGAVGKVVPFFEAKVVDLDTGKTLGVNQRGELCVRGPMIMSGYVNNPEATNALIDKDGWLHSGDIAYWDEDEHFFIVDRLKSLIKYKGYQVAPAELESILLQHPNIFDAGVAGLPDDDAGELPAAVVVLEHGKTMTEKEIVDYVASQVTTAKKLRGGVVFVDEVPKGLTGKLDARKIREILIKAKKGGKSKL
#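 Purified P. pyralis luciferase (10nM final) with 10uM D-luciferin and 10uM ATP (Km levels) in 50mM Tris acetate pH 7.5, 10mM Mg acetate, 0.01% Tween-20, 0.05% BSA; qHTS 6-point titration, ~60 µM downward; luminescence read.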
# NPC1 prom act = NPC1 promoter activation. Potency, µM (top dose mostly 9.22 µM), for the others: at the highest dose activation, usual class: activators. Huh7 NPC1 promoter luciferase reporter, 24 h. 2.4% of 320,000 active; also: % of control where 0% means no effect; nearly all actives have a fitted effect of over 60% in size
#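 Quantitative HTS used a cell-based reporter: Huh7 cells stably bearing the NPC1 promoter upstream of luciferase were treated with compounds for 24 h, and promoter activation was read as luminescence.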
# SMN2 splice up = SMN2 splice variant enhancement | HEK293 SMN2-luciferase splicing reporter, luminescence, 30-36 h | 2.8% of 210,000 active | AID 1458 | Potency, µM (highest dose often 46.1 µM), for the others: at the top dose activity change, positive = activation, usual class: activators; also: % of control where 0% means no effect; nearly all actives have a fitted effect of over 55% in size
#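 HEK293 cells carry an SMN2 […]–luciferase reporter in which exon 7 inclusion puts luciferase in frame. Cells were plated 10-12 h before compound addition, then incubated 30-36 h at 37C. ONE-Glo luminescence was read; sodium butyrate at 4.5 mM final served as control.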
# ELG1 genotox = inducers of genotoxicity in HEK293T ELG1-luciferase cells; HEK293T ELG1-luciferase reporter, luminescence, 16 h; Potency, µM (series often up to 46 µM), for the others: at the top dose activity change, positive = activation, hits mostly activators; 1.3% of 330,000 active; AID 504466; also: % of control where 0% means no effect; nearly all actives have a fitted effect of over 60% in size
#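 DMSO vehicle served as control against compound-treated ELG1-luciferase HEK293T cells; exposure lasted 16 hr at 37 °C and 5% CO2, followed by ONE-Glo luminescence detection after 30 min.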
# The depositor's hits bear a star; ? = inconclusive; . = no result given; [ ] = remark or other dose. Sampled rows, rich in hits. Any-hit rate of the full collection: about 9.2%. Calls follow the shape of the dose curve; as a rule, active = well fitted curve in the direction sought with a large enough effect; inconclusive = small, poorly fitted or top-dose-only effect, or another doubt; inactive = no such curve, though single readings can be large; an effect the other way counts as inactive or inconclusive. Potency is read from the fitted curve at half-maximal effect.
SMILES,Rab9 prom act,ELG1 DNA repair,FLuc modulator,NPC1 prom act,SMN2 splice up,ELG1 genotox
CC1CCN(C(=O)COC(=O)c2cccc(NS(=O)(=O)c3ccccc3)c2)CC1,-4%,-1%,17µM*,1%,.,1%
CCCCCC(NC(=O)C1CCN(C(=O)[C@@H](NS(=O)(=O)c2ccc(C)cc2)C(C)C)CC1)C(=O)O (stereo not given in full),-1%,14%,1%,0%,.,6%
COc1ccc(C(=O)NCC(=O)NCc2ccncc2)cc1,.,5%,.,.,.,3%
CCOC(=O)C1(Cc2ccccc2)CCCN(Cc2cnn(CC)c2)C1 (stereo not given),-9%,1%,-1%,-6%,.,-1%
CCOC(=O)N1CCc2c(sc(NCc3cccs3)c2C(=O)Nc2cc(Cl)ccc2OC)C1,.,.,-6%,.,.,.
CCCSc1nc(O)c(C(c2ccc(OC)c(O)c2)c2c(O)nc(SCCC)n(C)c2=O)c(=O)n1C,-5%,-1%,?,0%,12%,4%
COc1ccc(NC(=S)NC(=O)Cc2ccccc2)c(OC)c1,5%,?,-5%,1%,.,0%
CCC1CCCCN1CCCNC(=O)c1c(O)nc2ccccn2c1=O (stereo not given),0%,5%,1%,0%,-2%,1%
COc1ccc(CN2CCN(Cc3nc4ccccc4s3)CC2CCO)c(C)c1C (stereo not given),-21%,16µM*,-1%,-5%,.,3%
COc1cc2c(cc1NC(=O)c1cccnc1)oc1ccccc12,?,?,15µM*,?,?,?
O=C(Nc1ccc2oc(-c3cccc(F)c3)nc2c1)c1ccccc1F,?,?,-14%,?,-3%,21µM*
O=C(CNC(=S)N(Cc1ccccc1)Cc1ccccc1F)NCc1ccc(Cl)cc1,-6%,23µM*,4%,-6%,-33%,-7%
NC(=O)C1Cc2ccccc2CN1C(=O)c1nn(Cc2ccccc2)c(=O)c2ccccc12 (stereo not given),-2%,?,2%,-2%,.,0%
CCCCOc1ncnc2c1[nH]c1ccc(OCC)cc12,-16%,-11%,-2%,-2%,-20%,-1%
COc1ccccc1NC(=O)C1=C(C)NC(=O)NC1c1cccs1 (stereo not given),-6%,3%,2%,-4%,-25%,-8%
CCn1c(CCCOc2ccc(Cl)cc2Cl)nnc1SCC(=O)Nc1cccc(F)c1,-5%,22%,9.5µM*,1%,8%,0%
Cn1nc(C(=O)Nc2sc3c(c2C#N)CCCC3)ccc1=O,29%,?,5.4µM*,17%,-15%,?
CC(=O)N(C)c1ccc(OCC(O)Cn2c(C)nc3ccccc32)cc1 (stereo not given),-16%,9.2µM*,2%,-15%,-57%,-7%
Cc1ccc(C)c2[nH]c(=O)c(CN(Cc3ccco3)C(=O)Nc3ccccc3)cc12,-5%,5.2µM*,?,2%,-20%,-12%
Cc1cc(/C=C2\SC(=S)NC2=O)c(C)n1-c1ccccc1,0.63µM*,?,0.54µM*,1µM*,.,?
Nc1cc(Cl)ccc1Nc1ccncc1,-15%,-8%,-1%,-6%,.,-4%
Cn1ccc2cc(S(=O)(=O)N3CCN(C(=O)Nc4ccccc4F)CC3)ccc21,.,.,-4%,.,.,.
COc1cc(C(=O)OCC(=O)Nc2c(F)c(F)c(F)c(F)c2F)cc(OC)c1OC,15%,26µM*,0%,0%,-8%,3%
Cc1cc(/C=C(\C#N)C(=O)O)c(C)n1-c1ccc(Br)cc1,1%,-6%,17µM*,-5%,.,4%
CCn1cc(Br)c(C(=O)NN)n1,2%,?,3%,?,8%,1%
O=C(CNC(=O)C1CCCCC1)Nc1ccc(F)c(Cl)c1,-1%,-4%,2%,-8%,18µM*,0%
